Pf apPOL inh: Pf-apPOL DNA polymerase inhibition; AID 1794808; Recombinant Pf-apPOL, molecular beacon fluorescence, 1.5 h; inhibition, % at 10 µM; 0.25% of 210,000 active
mHTT CaM bind: inhibitors of human mutant huntingtin-calmodulin interaction. AID 1671202. inhibition, % at 15 µM. 3.6% of 190,000 active. P42858. AlphaScreen His-mHTT/GST-CaM binding, luminescence;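 note: 0% = both proteins with DMSO and 100% = one protein alone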
An asterisk follows results filed as active; nt = no result shown; + = active, no number. Shown are actives, neighbours in structure and some others; about 3.6% of the full set was active somewhere. Cut-off read from the data, not from the text of the source: active = inhibition above about 50%; inactive = the rest.

SMILES	Pf apPOL inh	mHTT CaM bind
O=C(Nc1nc2ccccc2s1)c1cccnc1	-9	-3
COc1ccccc1NC(=O)c1csc(-c2ccc(C)n2C)n1	-2	7
CCC(=O)N1CCN(c2ccc(C)cc2)C(=O)C1C (stereo not drawn)	-2	-4
COc1ccccc1N/C(C)=C/C(=O)c1ccccc1	-4	22
CCOc1ccc(NC(=O)c2c(NC(=O)CNCC3CCCO3)sc3c2CCC3)cc1 (stereo not drawn)	-4	35
CN(Cc1ccccc1)Cc1ccccn1	-7	1
Cc1cccc(C2=NN(c3ccccc3)[C@H](CO)[C@H]2c2ccc(Cl)cc2)c1	-3	92*
CCS(=O)(=O)c1ccc2oc(=O)c(C=C(O)c3ccco3)nc2c1	-6	7
CSc1ccccc1NC(=O)c1ccc(-n2ccnc2)nn1	-4	31
O=C1Nc2ccc(F)cc2/C1=C/c1ccc(Br)cc1	1	21
O=S(=O)(NCC1(CO)CC1)c1ccccc1Cl	6	-17
O=C(O)CCN1C(=O)C(=Cc2ccc([N+](=O)[O-])o2)SC1=S	50*	44
COc1ccccc1NC(=O)c1ccc(Br)cc1F	3	-32
CCOc1ccccc1S(=O)(=O)N1CCc2nc(NC(=O)c3cnccn3)sc2C1	18	50*
COCCN=C1Nc2ccccc2NC12CCCN(C(=O)c1ccc(C)c(F)c1)C2 (stereo not drawn)	-3	48
Cc1ccccc1OCC(=O)N1CCN(C2=CC3=NC(C)CN3C=N2)CC1 (stereo not drawn)	-6	91*
O=C(Oc1ccc2c(c1)OC(=Cc1cccnc1)C2=O)c1ccc(Br)cc1	2	76*
O=C(Nc1nc2ccccc2[nH]1)c1ccc(-n2ccnc2)nn1	0	94*
O=C1C(Nc2cccc(C(F)(F)F)c2)=C(N2CCCCC2)C(=O)c2ccccc21	0	99*
O=C1NCCN(Cc2ccccc2)C1=O	-6	-1
COC(=O)c1ccc(NCCC(=O)O)c([N+](=O)[O-])c1	-6	1
COc1ccc2[nH]c3c(c2c1)CC(C)NC3=O (stereo not drawn)	-3	1
O=C(O)/C=C\C(=O)Nc1ccc(Oc2cccc(Oc3ccc(NC(=O)/C=C\C(=O)O)cc3)c2)cc1	5	nt
O=C(c1c[nH]c2ccccc12)N1CCC2(CC1)NC(=O)N(Cc1ccc(F)cc1)C2=O	-5	58*
Cc1cc(C)nc(NC(=O)c2ccc(Br)o2)n1	-3	3
SMILES	Pf apPOL inh	mHTT CaM bind
Cc1nc(C2CCN(Cc3ccccn3)CC2)n[nH]1	-9	99*
CC(=O)Oc1ccc2c(=O)c(-c3ccc(Cl)cc3)c(C)oc2c1	-5	-1
Cc1ccnc(NC(=O)CSc2nc(C)cc(C)n2)c1	-1	-2
Cc1ccc(Br)cc1N1CCC(C(=O)Nc2cccc(F)c2)C1=O (stereo not drawn)	-7	31
O=C(Cc1ccc([N+](=O)[O-])cc1)Nc1ccc2c(c1)OCO2	-6	2
CCOc1cc2c(c([N+](=O)[O-])c1)NC(C1CC=CCC1)C1CC=CC21 (stereo not drawn)	3	71*
COc1ccc(C=Nc2ccc(C(N)=O)cc2)cc1O	-1	-4
NC(=NS(=O)(=O)c1ccc(Cl)s1)c1ccccc1	-11	-4
Cc1noc(COC2CCN(S(=O)(=O)c3cn(C)c(C)n3)CC2)n1	-1	0
O=C(Nc1cccc(Cl)c1)c1nn2c(c1Cl)NC(c1cccs1)CC2C(F)(F)F (stereo not drawn)	-4	17
Cc1ccc(-n2nnnc2-c2cnc(-c3ccccc3)nc2-c2ccc(Cl)cc2)cc1	4	nt
Cc1nc2c(C(=O)NCc3ccco3)cnn2c(C)c1Cc1cccc(Br)c1	-7	51*
COc1ccc(S(=O)(=O)Nc2ccc(NS(=O)(=O)c3ccc(C)cc3)cc2)cc1	2	3
Cc1cccc(CNc2ccc3c(c2)OCO3)c1	3	100*
CCOC(=O)c1oc2cc(OC(=O)c3ccco3)ccc2c(=O)c1-c1ccccc1OC	-4	39
Cc1ccc(C(=O)C=CNc2cc(Cl)ccc2C)cc1	-5	2
COc1ccc(NC(=O)CSc2nc3[nH]ncc3c(=O)n2-c2ccc(Cl)cc2)c(OC)c1	-5	25
CCCCC(=O)NC(c1ccc(C)cc1)c1ccc2cccnc2c1O (stereo not drawn)	1	100*
CCCOc1ccc(/C=c2\sc3nc(=O)c(Cc4ccccc4)nn3c2=O)cc1OCC	-2	-3
O=C1CCC[C@H]2C[C@H](NCc3ccc(F)cc3)CC[C@]23CCCN13	-7	-6
O=C1c2cccc(Cl)c2C(=O)c2c1cccc2N1CCOCC1	10	88*
Cc1ccc(NC(=O)N2CCC3(CC2)Nc2cc(F)ccc2-n2cccc23)cc1C	32	54*
Cc1ccc(-c2c(C(=O)NCc3ccccc3)oc(=O)c3ccccc23)cc1	3	-5
CCCCC(=O)N1C/C=C\C(c2ccc(OC)cc2)N(Cc2ccc(F)cc2)C(=O)[C@@H]1Cc1ccccc1 (stereo partly drawn)	0	47
CCOC(=O)N1CCN(C(=O)CCc2csc(NC(=O)c3ccc(F)cc3)n2)CC1	-8	-15
SMILES	Pf apPOL inh	mHTT CaM bind
O=C(Nc1ccc2oc(Cc3ccccc3Cl)nc2c1)c1cccs1	-4	-8
O=C(Nc1ccccc1F)C1CCN(c2ncnc3c2nc2n3CCCCC2)CC1	96*	5
CC1C(C#N)=C(N)SC(N)=C1C#N	-3	98*
CN(C)c1ccc(C(=O)Nc2nc(C(C)(C)C)cs2)cc1[N+](=O)[O-]	-8	62*
CCc1ccc(S(=O)(=O)NCCOc2ccc3nnc(-c4cccc(F)c4)n3n2)s1	0	10
CCOC(=O)N1CCc2nn(CC(=O)Nc3ccc(CC)cc3)c(=O)cc2C1	-9	7
CCC(=O)Nc1ccc2c(c1)CC(C(=O)NCCCOC)CO2 (stereo not drawn)	-2	-2
COc1ccc(-c2ncc3c(n2)CCN(C(=O)Nc2cc(C)ccc2C)C3)cc1	-7	-7
Cc1ccc(-n2nc3c(c2NC(=O)c2ccc(Br)o2)CSC3)cc1	-6	47
CCCN1C(=O)/C(=C\c2nc3ccccc3c(=O)n2CC)c2ccccc21	-2	12
OC(CSc1ccccc1)CN1CCN(C(c2ccccc2)c2ccccc2)CC1 (stereo not drawn)	-10	nt
Cc1ccc(C2OCC3(CO2)SC(=N)NC3=O)cc1 (stereo not drawn)	2	5
CCC(=O)NC(=Nc1nc(C)c2cc(C)c(C)cc2n1)NC(=O)CC	52*	2
Cc1ccccc1CNC(=O)C1(C)CCCN(C(=O)NCc2ccco2)C1 (stereo not drawn)	-5	5
N#CC1=C(N)Oc2n[nH]c(-c3ccc(Cl)c(Cl)c3)c2C1c1ccc(O)c(O)c1 (stereo not drawn)	0	99*
O=C(NCc1ccccc1F)C1CC(=O)N(c2ccc3c(c2)CCN3C(=O)C2CC2)C1 (stereo not drawn)	-7	3
COc1ccc(S(=O)(=O)N=C2C=C(Nc3ccccc3OC)C(=O)c3ccccc32)cc1	0	91*
O=C(C1CCN(c2ccc3ccccc3c2)C1=O)N1CCN(Cc2ccccc2)CC1 (stereo not drawn)	-1	54*
CCOc1ccc(NC(=O)N2CCCC2c2cc(C)on2)cc1 (stereo not drawn)	-2	-1
COc1ccc(N2CCC(CNS(=O)(=O)c3cccc(C(F)(F)F)c3)C2)cc1 (stereo not drawn)	-12	73*
